About 83,000 compounds went through this panel and 20% of them were active in at least one assay; those are over-represented in the sample as a whole.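 Growth was measured after 48 h exposure to one concentration of compound in 96-well plates. Values under 10 count as active.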 Active and inactive are the calls of the source.
Each molecule was assayed on U251 CNS (assay: NCI-60 one-dose screen, 48 h (100 = growth as untreated, 0 = no growth, -100 = all killed)). Conditions: 10 µM unless noted.

SMILES | growth
COc1cccc(NC(=O)Nc2ccc(Nc3ncnc4sc5c(c34)CCN(C(=O)CCl)C5)cc2)c1 | 95.5% (inactive)
CCN(CC)CCNC(=O)c1c(C)[nH]c(/C=C2\C(=O)Nc3ccc(F)cc32)c1C | -79.3% (active)
CO[C@@H](C)Cn1c(=O)n(C)c2cnc3ccc(-c4cncc(C(C)(C)O)c4)cc3c21 | 2.44% (active)
Cc1c(N)ccc(-c2ccc(N)c(C)c2S(=O)(=O)O)c1S(=O)(=O)O | 106% (inactive)
CNC(=O)c1cc(Oc2ccc(NC(=O)Nc3ccc(Cl)c(C(F)(F)F)c3)c(F)c2)ccn1 | -44.4% (active)
COCCOc1cnc2ccn([C@H](C)c3nnc4c(F)cc(-c5cnn(C)c5)cn34)c(=O)c2c1 | 92.2% (inactive)
N#Cc1c(-c2ccc(Cl)cc2)csc1NC(=O)Nc1cccc(C(F)(F)F)c1 | 6.02% (active)
CC(=O)C1CC(C)CCC1C(C)C (centres undefined) | 107% (inactive)
O=C(COc1cccc(/C=C2\Cc3ccc(Cl)cc3C2=O)c1)Nc1nccs1 | 96.7% (inactive)
O=C(Cn1ccnc1)Nc1ccc(-c2nc3ccccc3s2)cc1 | 71.9% (inactive)
CN1CCC(CNc2ccc3ncc(-c4cccc(OC(F)(F)F)c4)n3n2)CC1 | -89.2% (active)

These molecules were tested on PC-3 prostate in the same assay as above. Conditions: 10 µM unless noted.

SMILES | growth
C=CC(=O)N1CCC(Oc2cc3c(Nc4ccc(Cl)c(Cl)c4F)ncnc3cc2OC)CC1 | 14.2% (inactive)
FC(F)(F)c1ccc(CNc2ccc(Cc3c[nH]c4ncc(Cl)cc34)cn2)cn1 | 18.3% (inactive)
O=S1(=O)OC(c2cc(Cl)c(O)c(Br)c2)(c2cc(Cl)c(O)c(Br)c2)c2ccccc21 | 84.3% (inactive)
CC(C)(C)OC(=O)N1CCC(O)[C@@H](O[Si](c2ccccc2)(c2ccccc2)C(C)(C)C)[C@H]1/C=C/c1ccccc1 (some centres undefined) | 14% (inactive)
Cc1cn(-c2cc(NC(=O)c3ccc(C)c(Nc4nccc(-c5cccnc5)n4)c3)cc(C(F)(F)F)c2)cn1 | 26% (inactive)
Cc1cnc(Nc2ccc(OCCN3CCCC3)cc2)nc1Nc1cccc(S(=O)(=O)NC(C)(C)C)c1 | 20% (inactive)
Cc1cccc(C)c1N1C(c2ccccc2)=NNC12C=CC(=O)c1c(O)cccc12 (centres undefined) | 38.8% (inactive)
C=CC(=O)Nc1cccc(Nc2nc(Nc3ccc(N4CCN(C(C)=O)CC4)cc3OC)ncc2C(F)(F)F)c1 | 27.6% (inactive)
COc1ccc(/C(C)=C(\c2ccc(Cl)cc2)c2ccc(OCCN3CCCCCC3)cc2)cc1 | 45.3% (inactive)
Cc1cc(C(=O)Nc2cc(Oc3ccc4nc(NC(=O)C5CC5)cn4n3)ccc2C)n(C)n1 | 49.8% (inactive)
CO[C@H](C(=O)N[C@@H](CCCCNC(=O)OCc1ccccc1)C(=O)OC(C)(C)C)[C@@H]1Cc2cc3cc(OC4CC(OC5CC(O)C(O)C(C)O5)C(O)C(C)O4)c(C)c(O)c3c(O)c2C(=O)[C@H]1OC1CC(OC2CC(OC3CC(C)(O)C(O)C(C)O3)C(O)C(C)O2)C(O)C(C)O1 (some centres undefined) | 3.14% (active)
CCN(CCCOc1ccc2c(Nc3cc(CC(=O)Nc4cccc(F)c4)[nH]n3)ncnc2c1)CCOP(=O)(O)O | 80% (inactive)
CC/C=C\C[C@H]1C/C=C2/C(=O)C=C[C@@H]2C/C=C\CCCC(=O)O1 | -42.6% (active)
Cc1cn(-c2cc(NC(=O)c3ccc(C)c(Nc4nccc(-c5cnccn5)n4)c3)cc(C(F)(F)F)c2)cn1 | 60.3% (inactive)
COc1cc2ncnc3c2cc1OCCCCCN(C)Cc1ccc(Br)cc1N3 | 39% (inactive)
C[C@@]1(C(=O)Nc2ccc(F)nc2)CCCN1c1nc(Nc2cc(C3CC3)[nH]n2)c2cccn2n1 | 30.8% (inactive)
C[C@]12O[C@H](C[C@]1(O)CO)n1c3ccccc3c3c4c(c5c6ccccc6n2c5c31)CNC4=O | -31% (active)
CCN1CCN(CCCN(C[C@H]2Cc3ccccc3CN2)[C@H]2CCCc3cccnc32)CC1 | 77.3% (inactive)
COCc1c(-c2ccc(NC(=O)Nc3cc(C(F)(F)F)ccc3F)c(F)c2)c2c(N)ncnn2c1CN1CCOCC1 | -25.4% (active)
COc1cc2cc(NCc3ccc(F)cc3)nc(C)c2cc1OC | 48.2% (inactive)
CC(=O)C1=C(C)NC(SCc2nnc(-c3ccc(C)cc3)o2)=NC1c1ccc(F)cc1 (centres undefined) | 85.3% (inactive)
N#CC[C@H](C1CCCC1)n1cc(-c2ncnc3[nH]ccc23)cn1 | 59% (inactive)
Cc1ccc(-[n+]2c3cc(N)c(C)cc3nc3cc(C)c(Nc4ccccc4)cc32)cc1 | -29.1% (active)

— PubChem BioAssay (NCI)
